Measured values reported in the supplement of paper PMC8387472.

What was measured:
Test in all cases: fraction of 1-bp insertions among edited reads; higher = more 1-bp insertion outcomes
Details in all cases: mESC; 2uM; 72 h treatment, harvest day 5
[1] = compound: CCn1c(=O)c(-c2ccc(Cl)cc2Cl)cc2cnc(Nc3ccc(N4CCNCC4)c(F)c3)nc21
[2] = compound: CNc1ccc([N+](=O)[O-])c(Nc2ccc3[nH]ncc3c2)n1
Rifapentine = compound: CO[C@H]1/C=C/O[C@@]2(C)Oc3c(C)c(O)c4c(O)c(c(/C=N/N5CCN(C6CCCC6)CC5)c(O)c4c3C2=O)NC(=O)/C(C)=C\C=C\[C@H](C)[C@H](O)[C@@H](C)[C@@H](O)[C@@H](C)[C@H](OC(C)=O)[C@@H]1C [Rifapentine]
[3] = compound: COc1ccccc1-c1cc(Nc2cccc(CS(N)(=O)=O)c2)ncn1
[4] = compound: C[C@@H]1CN(CC(=O)Nc2ccc3c(c2)Cc2cccc(-c4cc(=O)cc(N5CCOCC5)o4)c2S3)C[C@H](C)O1
[5] = compound: Cc1cc(C)nc(SCC(=O)Nc2ncc(Cc3cccc4ccccc34)s2)n1
[6] = compound: Cc1ccc(C(=O)NCCCCCC(=O)Nc2ccccc2N)cc1
[7] = compound: Cc1cccc(CC(=O)N2CCc3c2ccc(-c2cn(C)c4ncnc(N)c24)c3F)n1
[8] = compound: NC(=O)c1ccc2nc(-c3ccc(Oc4ccc(Cl)cc4)cc3)[nH]c2c1 [Chk 2 inhibitor II (BML-277)]
Tucidinostat (Chidamide) = compound: Nc1cc(F)ccc1NC(=O)c1ccc(CNC(=O)/C=C/c2cccnc2)cc1 [Tucidinostat (Chidamide)]

Target	fraction of 1-bp insertions among edited reads [1]	fraction of 1-bp insertions among edited reads [2]	fraction of 1-bp insertions among edited reads (Rifapentine)	fraction of 1-bp insertions among edited reads [3]	fraction of 1-bp insertions among edited reads [4]	fraction of 1-bp insertions among edited reads [5]	fraction of 1-bp insertions among edited reads [6]	fraction of 1-bp insertions among edited reads [7]	fraction of 1-bp insertions among edited reads [8]	fraction of 1-bp insertions among edited reads (Tucidinostat (Chidamide))
44.0 (DMSO control at this site: 1-bp insertion 0.181, MH deletion 0.512, edited 0.123) ACACATACCTTCTTCGAGGCAGCCAGCATGATGAGACAGGTCTCCCACAAACACATCGTGT	0.198	0.251	0.174	0.233	0.418	0.192	0.2	0.282	0.166	0.238
0.0 (DMSO control at this site: 1-bp insertion 0.463, MH deletion 0.339, edited 0.14) AGGATTACCGAGACCTACGCGAACCGAAATCGCTGTCCGGTGCGCAAGCAGGGCTGGCGTC	0.394	0.535	0.468	0.559	0.793	0.523	0.498	0.526	0.495	0.534
1.0 (DMSO control at this site: 1-bp insertion 0.521, MH deletion 0.323, edited 0.141) GTGTCACAGTGCACGAGTGACGGGATAATGTGCTGACAGGTAATTGATAGGCTTCCAACTT	0.545	0.665	0.573	0.628	0.8	0.594	0.577	0.588	0.594	0.605
39.0 (DMSO control at this site: 1-bp insertion 0.328, MH deletion 0.371, edited 0.204) CTGCACAGTCACTTAGGATAGGAGAAGATGATGTATAGGGTTTAGTGGGAGATGTTGCAAG	0.383	0.466	0.39	0.442	0.804	0.396	0.384	0.463	0.404	0.487
23.0 AGAACAAAGCGCTCATATAACGATATGGGGGGTTATGGGGGGTTGAATTGCTTCAGCACGA		0.00131								
16.0 (DMSO control at this site: 1-bp insertion 0.172, MH deletion 0.29, edited 0.05) CGGACTGCACACATGGGTAGGATCGTGCACGCGAGGTAGGATCGTGCACGCGAAGTTATTC	0.169	0.225	0.14	0.213	0.32	0.169	0.149	0.208	0.191	0.172
34.0 (DMSO control at this site: 1-bp insertion 0.184, MH deletion 0.385, edited 0.103) ATTATAGGACCCTGAGGGAGCAGAGATGTGGGAATGGGGGCCGAGCCAATTGTGATGTAAG	0.153	0.199	0.159	0.169	0.361	0.165	0.208	0.197	0.148	0.184
28.0 (DMSO control at this site: 1-bp insertion 0.035, MH deletion 0.77, edited 0.142) TGGTTCTTCCTTTGTAGAGAGTGTTCATCTGGGAATCTGGGACTTGGATGAGACAATCATT	0.029	0.0402	0.0344	0.0432	0.078	0.0369	0.0388	0.0456	0.0349	0.0493
42.0 (DMSO control at this site: 1-bp insertion 0.145, MH deletion 0.655, edited 0.132) GGGCTAAACCTATGAGCACAGTAGAACTAAGGGTGGGTGGTGTAGCTAAAGAACTTGACCA	0.133	0.175	0.139	0.162	0.436	0.149	0.138	0.158	0.15	0.203
2.0 (DMSO control at this site: 1-bp insertion 0.364, MH deletion 0.356, edited 0.125) GGTGCCCCCGAGACCTACGCGAACCGAAATCGATGTCCGGTGCGCAAGCAGGGCTGGCGTC	0.368	0.43	0.334	0.457	0.745	0.397	0.451	0.471	0.378	0.433
